The supplement of paper PMC6135742
Where a name gives a salt, the structure may show the parent alone. ± gives the standard deviation of the averaged measurements. Over roughly 2,600 compounds, “total cell number (DAPI+ nuclei) relative to DMSO vehicle control” has its median near -1.4; the lowest 2% begin near -23. The list comes from a sample in which the lowest values are over-represented; it also holds similar structures and randomly drawn compounds.

These compounds were tested on jimpy (Plp1 jimpy) mouse iPSC-derived oligodendrocyte progenitor cells (assay: total cell number (DAPI+ nuclei) relative to DMSO vehicle control (SDs above negative control mean); higher = more surviving cells). Details: 10 µM; 3 days.
Procedure: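 Primary phenotypic screen of >3,000 bioactive compounds (Selleck L1700 and Sigma LO1280 libraries) at a single dose of 10 µM. Compounds were added to jimpy (Plp1 mutant) mouse iPSC-derived OPCs at the start of thyroid hormone-induced oligodendrocyte differentiation, one well per compound in 384-well plates. After 3 days cells were stained for MBP, Sox10 and DAPI and imaged with an Operetta system. MBP+ oligodendrocyte number and total cell number were expressed as the number of SDs above the mean of the DMSO negative control on the same plate (n=16 control wells per plate). Hits were defined as >=4 SD for oligodendrocytes and >=2 SD for total cells.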
`CCN(c1cc(-c2ccc(CN3CCOCC3)cc2)cc(C(=O)NCc2c(C)cc(C)[nH]c2=O)c1C)C1CCOCC1` was tested, and the total cell number was 2.45. Work on `Cc1cc(C)c(CNC(=O)c2cc(-c3ccc(CN4CCOCC4)cc3)cc3c2cnn3C2CCCC2)c(=O)[nH]1` yielded a total cell number of 7.3. Work on `CCNC(=O)c1noc(-c2cc(C(C)C)c(O)cc2O)c1-c1ccc(CN2CCOCC2)cc1` yielded a total cell number of -26.3. `CN[C@@H](C)C(=O)N[C@H](C(=O)N1CCC[C@H]1C(=O)Nc1snnc1-c1ccccc1)C1CCCCC1` showed a total cell number of -4.08. `O=S(=O)(O)Oc1ccc(C(c2ccc(OS(=O)(=O)O)cc2)c2ccccn2)cc1` [Sodium Picosulfate] showed a total cell number of 0.486. Compound `O=C(O)C(=O)O.[NH-][C@@H]1CCCC[C@H]1[NH-].[Pt+2]` [Oxaliplatin] has a total cell number of -23.4. In the case of `COc1ccc2c(Oc3ccc(NC(=O)c4c(C)n(CC(C)(C)O)n(-c5ccccc5)c4=O)nc3)ccnc2c1`, the total cell number is reported as -3.37. `CCOC(=O)CC(=O)N1CCSC1COc1ccccc1OC` (stereo not given) [Moguisteine] gave a total cell number of -1.39. In the case of `NC1(c2ccc(-c3nc4ccn5c(=O)[nH]nc5c4cc3-c3ccccc3)cc2)CCC1`, the total cell number is reported as -25.6. `CC1=C(C(=O)O)N2C(=O)[C@@H](NC(=O)[C@H](N)C3=CCC=CC3)[C@H]2SC1` [Cephradine] showed a total cell number of -1.61. In the case of `CN(C)CCC(c1ccc(Cl)cc1)c1ccccn1` (racemic) [(±)-Chlorpheniramine maleate], the total cell number is reported as -2.22. `CCOc1cc2ncc(C#N)c(Nc3ccc(F)c(Cl)c3)c2cc1NC(=O)/C=C/CN(C)C` [Pelitinib (EKB-569)] was tested, and the total cell number was -27.4. Work on `CCOc1cc2ncc(C#N)c(Nc3ccc(OCc4ccccn4)c(Cl)c3)c2cc1NC(=O)/C=C/CN(C)C` [Neratinib (HKI-272)] yielded a total cell number of -12.8. `COc1cc(C(C)=O)ccc1OCCCN1CCC(c2noc3cc(F)ccc23)CC1` [Iloperidone] was tested, and the total cell number was -2.6. With `COc1cc2ncnc(Nc3ccc(Cl)cc3F)c2cc1OC` the total cell number was -8.14. Compound `CN(C)C/C=C/C(=O)Nc1cc2c(Nc3ccc(F)c(Cl)c3)ncnc2cc1O[C@H]1CCOC1` [Afatinib (BIBW2992)] has a total cell number of -25.6. `COc1cc2ncnc(Nc3ccc(F)c(Cl)c3)c2cc1OCCCN1CCOCC1` [Gefitinib (ZD1839)] gave a total cell number of -20.6. Work on `C=CC(=O)Nc1cc2c(Nc3ccc(F)c(Cl)c3)ncnc2cc1OCCCN1CCOCC1` [Canertinib (CI-1033)] yielded a total cell number of -24.4. Work on `CCOc1cc(C(=O)Nc2ccc(Cl)c(-c3nc4ccccc4[nH]3)c2)cc(OCC)c1OCC` yielded a total cell number of -2.15. Compound `COc1cc2nccc(Oc3ccc(NC(=O)C4(C(=O)Nc5ccc(F)cc5)CC4)cc3)c2cc1OC` has a total cell number of -20. Compound `COc1cc2c(Oc3ccc(NC(=O)C4(C(=O)Nc5ccc(F)cc5)CC4)cc3F)ccnc2cc1OCCCN1CCOCC1` has a total cell number of -27. Compound `COc1cc2ncnc(Nc3ccc(F)c(Cl)c3)c2cc1NC(=O)/C=C/CN1CCCCC1` has a total cell number of -11.6. With `C=CC(=O)Nc1ccc2ncnc(Nc3ccc(OCc4cccc(F)c4)c(Cl)c3)c2c1` the total cell number was -12.9. In the case of `Cc1c(C(=O)N2CCOc3ccc(-c4ccc(N)nc4)cc3C2)ccc(S(C)(=O)=O)c1F`, the total cell number is reported as -3.21. `NOCC(=O)O` [O-(Carboxymethyl)hydroxylamine hemihydrochloride] gave a total cell number of 1.52. With `N#Cc1c(O)c2c(-c3ccc(-c4ccccc4O)cc3)csc2[nH]c1=O` the total cell number was 0.298. With `c1coc(CNc2ncnc3[nH]cnc23)c1` [Kinetin] the total cell number was 0.658. For `COc1cc(/C=C(\C#N)C(=O)Nc2nnc(C(F)(F)F)s2)ccc1OCc1ccc(C(F)(F)F)cc1C(F)(F)F`, the total cell number was -0.657. For `Cc1cc(/C=C/C#N)cc(C)c1Nc1ccnc(Nc2ccc(C#N)cc2)n1` [Rilpivirine], the total cell number was -9.09. For `Oc1ccc(/C=C/c2cc(O)cc(O)c2)cc1` [Resveratrol], the total cell number was -2.54 ± 1. In the case of `CCN(c1nc(N)c(C(=O)NC(=N)N)nc1Cl)C(C)C` [5-(N-Ethyl-N-isopropyl)amiloride], the total cell number is reported as -4.19. With `O=c1cc[nH]c(=S)[nH]1` [2-Thiouracil] the total cell number was -0.0444. `CS(=O)(=O)c1ccc(C(=O)Nc2ccc(Cl)c(-c3ccccn3)c2)c(Cl)c1` [Vismodegib (GDC-0449)] was tested, and the total cell number was -1.63. Compound `CNC(=O)Nc1ccc(-c2nc(N3CC4CCC(C3)O4)c3cnn(C4CCC5(CC4)OCCO5)c3n2)cc1` has a total cell number of -8.93. With `COc1ccccc1N1CCN(CCCNc2c(C)c(=O)n(C)c(=O)n2C)CC1` [Urapidil, 5-Methyl-] the total cell number was -1.49. With `CCCCCCCCCCCCCCCCCCOP(=O)([O-])OC1CC[N+](C)(C)CC1` [Perifosine] the total cell number was -0.796. `CN(C)CC(c1ccc(O)cc1)C1(O)CCCCC1` (stereo not given) [Desvenlafaxine] showed a total cell number of -0.735. For `CN(C)CC(c1ccc(O)cc1)C1(O)CCCCC1` (stereo not given) [Desvenlafaxine Succinate], the total cell number was -3.69. With `Oc1ccccc1O` [Pyrocatechol] the total cell number was -10.2. Compound `Nc1cc(=O)[nH]c(N)n1` [2,4-Diamino-6-pyrimidinone] has a total cell number of -1.65. With `CC(C)(O)CC[C@@H](O)[C@](C)(O)[C@H]1CC[C@@]2(O)C3=CC(=O)[C@@H]4C[C@@H](O)[C@@H](O)C[C@]4(C)[C@H]3CC[C@]12C` [20-Hydroxyecdysone] the total cell number was -0.544. Compound `CC(S)C(=O)NCC(=O)O` (stereo not given) [Tiopronin] has a total cell number of -2.65. For `C=C(C)[C@@H]1CC=C(C(=O)O)CC1` [(-)-Perillic acid], the total cell number was -1.68. Work on `CN(C)c1ccc(-c2nc3ncc(Cl)c(N4CCN(CC(=O)Nc5nccs5)CC4)c3[nH]2)cc1` yielded a total cell number of 1.85. With `O=C1CCC(N2C(=O)c3ccccc3C2=O)C(=O)N1` (racemic) [(±)-Thalidomide] the total cell number was -2.18. `O=C1CCC[C@@H]2[C@H]3CCC[N+]4([O-])CCC[C@@H](CN12)[C@@H]34` (stereo not given in full) [Oxymatrine] gave a total cell number of -0.222. For `C#Cc1cccc(Nc2ncnc3cc(OC)c(OCCCCCCC(=O)NO)cc23)c1`, the total cell number was -18.7. In the case of `COc1cc2c(N3CCN(C(=O)Nc4ccc(OC(C)C)cc4)CC3)ncnc2cc1OCCCN1CCCCC1` [Tandutinib (MLN518)], the total cell number is reported as -10.3. In the case of `COc1cc2c(Nc3ccc(NC(=O)c4ccccc4)cc3)ncnc2cc1OCCCN1CCOCC1`, the total cell number is reported as -26.6. Work on `CCOC(=O)[C@@H](N)Cc1ccc(O)c(O)c1` [L-Dopa ethyl ester] yielded a total cell number of -2.07. Work on `CO[C@H]1/C=C\C=C(/C)C(=O)NC2=CC(=O)C(NCCN(C)C)=C(C[C@@H](C)C[C@H](OC)[C@H](O)[C@@H](C)/C=C(\C)[C@@H]1OC(N)=O)C2=O` [17-DMAG (Alvespimycin) HCl] yielded a total cell number of -26.5. `COC1=C2C[C@@H](C)C[C@H](OC)[C@H](O)[C@@H](C)/C=C(\C)[C@H](OC(N)=O)[C@@H](OC)/C=C\C=C(/C)C(=O)NC(=CC1=O)C2=O` [Geldanamycin] was tested, and the total cell number was -12.3. Compound `C=CCNC1=C2C[C@@H](C)C[C@H](OC)[C@H](O)[C@@H](C)/C=C(\C)[C@H](OC(N)=O)[C@@H](OC)/C=C\C=C(/C)C(=O)NC(=CC1=O)C2=O` [17-AAG (Tanespimycin)] has a total cell number of -25. Work on `CN(NC(=O)CC(=O)NN(C)C(=S)c1ccccc1)C(=S)c1ccccc1` [Elesclomol (STA-4783)] yielded a total cell number of -1.04. `CCC(C)(Oc1ccc(C2(c3ccc(OC(C)(CC)C(=O)O)cc3)CCCCC2)cc1)C(=O)O` (stereo not given) [Clinofibrate] showed a total cell number of 1.25. `N[C@H]1C[C@@H]1c1ccc(-c2cccc(O)c2)cc1` was tested, and the total cell number was -3.31. Work on `Cc1ccc(C(=O)Cn2c3c(sc2=N)CCCC3)cc1` [Pifithrin-? (PFT?)] yielded a total cell number of 1.69. For `OC[C@H]1O[C@@H](n2cnc3c(N[C@H]4CCC[C@@H]4O)ncnc32)[C@H](O)[C@@H]1O`, the total cell number was 0.458. `CC(Cc1ccc(O)c(O)c1)(NN)C(=O)O` (stereo not drawn) [S-(-)-Carbidopa] showed a total cell number of -1.61. In the case of `Cc1cc(Cn2cnc3c2C[C@@H](C(=O)O)N(C(=O)C(c2ccccc2)c2ccccc2)C3)ccc1N`, the total cell number is reported as -6.04. Compound `O=C(Nc1ccccc1-c1cn2c(CN3CCNCC3)csc2n1)c1cnc2ccccc2n1` has a total cell number of -27.8. Compound `C=C1C[C@@]23CC[C@H]4[C@@](C)(CCC[C@@]4(C)C(=O)O)[C@@H]2CC[C@]1(O)C3` [Steviol] has a total cell number of -0.619. Work on `CC(C)c1cc(-c2n[nH]c(=O)n2-c2ccc3c(ccn3C)c2)c(O)cc1O` [Ganetespib (STA-9090)] yielded a total cell number of -25.4. Work on `Cc1cc(NC(=O)Nc2ccc3c(ccn3C)c2)sn1` yielded a total cell number of -1.4. `CN(C[C@@H]1COCCO1)S(=O)(=O)Nc1ccc2ccc3ncc(-c4cnn(C)c4)cc3c(=O)c2c1` showed a total cell number of -9.05. In the case of `Cc1ccc(C(=O)N(CCCN)[C@@H](c2nc3cc(Cl)ccc3c(=O)n2Cc2ccccc2)C(C)C)cc1`, the total cell number is reported as -27.5. `Cc1ccc(C(=O)N(CCCN)[C@@H](c2oc3cc(Cl)ccc3c(=O)c2Cc2ccccc2)C(C)C)cc1` was tested, and the total cell number was -15.1. For `CNC(=O)CN(CCN(CCN(CC(=O)[O-])CC(=O)NC)CC(=O)[O-])CC(=O)[O-].[Gd+3]` [Gadodiamide], the total cell number was -14.9. `C=CCNC(N)=S` [Allylthiourea] showed a total cell number of 6.27. Work on `CCc1ccc(OCc2ccccc2C(=O)Nc2ccc3nc(C)cc(N)c3c2)cc1` yielded a total cell number of -12.5. For `COc1cc2nccc(Oc3ccc(NC(=O)NC4CC4)c(Cl)c3)c2cc1C(N)=O` [Lenvatinib (E7080)], the total cell number was -9.34. With `COc1cc2nccc(Oc3ccc(NC(=O)Nc4cc(C)on4)c(Cl)c3)c2cc1OC` [Tivozanib (AV-951)] the total cell number was -23.5. `COc1cc(OC)c(NC(=O)Nc2cc(C)on2)cc1Cl` gave a total cell number of -0.876. With `Nc1nccc2c1ncn2C1C=C(CO)C(O)C1O` (stereo not given) [3-Deazaneplanocin A (DZNeP)] the total cell number was -9.16. Compound `CN(C)C[C@H](O)Cn1c2ccc(Br)cc2c2cc(Br)ccc21` (racemic) [Wiskostatin] has a total cell number of -4.17. `Nc1n[n+]([O-])c2ccccc2[n+]1[O-]` [Tirapazamine] was tested, and the total cell number was -6.5. In the case of `COc1c(C)cnc(Cn2cnc3c(Cl)nc(N)nc32)c1C`, the total cell number is reported as -26.3. `COc1ccc2[nH]c([S@@+]([O-])Cc3ncc(C)c(OC)c3C)nc2c1` [Esomeprazole magnesium dihydrate] showed a total cell number of -0.604. `COc1ccc2[nH]c([S@@+]([O-])Cc3ncc(C)c(OC)c3C)nc2c1` [Esomeprazole Sodium] showed a total cell number of 1.8. `COc1ccc2[nH]c([S+]([O-])Cc3ncc(C)c(OC)c3C)nc2c1` (stereo not given) [Omeprazole] showed a total cell number of 5.38.
